Consider 23 compounds from PubChem BioAssay (NCI).

About 79,000 compounds went through this panel and 15% of them were active in at least one assay; those are over-represented in the sample as a whole. Values without a mark were called inactive. Calls of active or inactive are those of the source. No stated cut-off is given here; in the data, active means growth inhibition above about 70%; inactive means the rest.

A short description of test [1]: NCI Yeast Anticancer Drug Screen. Data for the rad50 strain (AID 155).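 Further: 0% = growth of vehicle-only cultures of the same strain.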 Conditions: S. cerevisiae rad50 strain growth inhibition; at 50.0 µM; active compounds read high. The essentials:
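DNA repair mutant yeast, compound exposure, growth read-out; inhibition is taken relative to vehicle.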

A short description of test [2]: NCI Yeast Anticancer Drug Screen. Data for the mec2-1 strain (AID 157). Conditions: S. cerevisiae mec2-1 strain, at 50.0 µM, active compounds read high. The procedure, abridged: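 Mutant yeast (mec2-1) grown with compound; growth inhibition relative to vehicle control reported.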
Test [3] in a line: NCI Yeast Anticancer Drug Screen. Data for the sgs1 mgt1 strain (AID 161).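 Further: 0% = growth of cultures given vehicle only.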 Conditions: S. cerevisiae sgs1 mgt1 strain, at 50.0 µM, active compounds read high. The procedure, abridged: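 Yeast cells carrying a defined DNA-repair defect were exposed to test compounds. Growth inhibition was measured relative to vehicle-treated controls.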
A short description of test [4]: NCI Yeast Anticancer Drug Screen. Data for the cln2 rad14 strain (AID 165).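 Further: 0% = growth equal to vehicle treated cultures.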 Conditions: S. cerevisiae cln2 rad14 strain, at 50.0 µM, active compounds read high. The essentials:
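Readout is yeast growth inhibition versus vehicle-treated controls, using a strain with cln2 and rad14 alterations exposed to compound.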

Test [5] can be described thus: NCI Yeast Anticancer Drug Screen. Data for the bub3 strain (AID 167). Conditions: S. cerevisiae bub3 mutant strain, at 50.0 µM, active compounds read high. The procedure, abridged:
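In this screen, a yeast mutant lacking normal mitotic checkpoint function is challenged with compound. Relative growth versus vehicle gives the inhibition value.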

Test [6] in a line: NCI Yeast Anticancer Drug Screen. Data for the mlh1 rad18 strain (AID 175). Conditions: S. cerevisiae mlh1 rad18 strain growth inhibition; at 50.0 µM; active compounds read high. The essentials: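 Genetically defined yeast (DNA repair-deficient) exposed to compounds; growth inhibition determined relative to vehicle.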

As to `Cn1ncc2c(=S)[nH]c(=O)[nH]c21`, the growth inhibition was 3.7% in test [1]; -0.2% in test [2]; -1.1% in test [3]; -4.95% in test [4]; 1.05% in test [5]; -0.1% in test [6].
As to `CCOC1OC(C2COC(=O)O2)C(O)C1O` (stereo not drawn), the growth inhibition in test [1] is 15.8%; in test [2], 10.6%; in test [3] it was -3.85%; in test [4] it was -71.2%; in test [5], 7.4%; in test [6], -3%.
On to `O=C(Nc1ncc([N+](=O)[O-])s1)c1cc(Cl)cc(Cl)c1`, for which the growth inhibition was 60.5% in test [1]; 61% in test [2]; 77.9% (active) in test [3]; 53% in test [4]; 57.5% in test [5]; 74.3% (active) in test [6].
With `CN1C(=S)C2=C(c3ccccc3)N(C)C(=S)C2=C1c1ccccc1`, the growth inhibition in test [1] is 6%; in test [2], -6.15%; in test [3], 10.5%; in test [4] it was 28.9%; in test [5], -2.3%; in test [6], 26.1%.
For `CCCCCCCCCCCCCCOc1ccc(Sc2ccc([N+](=O)[O-])cc2)cc1`, the growth inhibition in test [1] is 40.8%; in test [2], -0.1%; in test [3] it was 46%; in test [4], -5%; in test [5], 5.8%; in test [6], 26.8%.
Regarding `N#CSCCOCCOC(=O)NC1CCCCC1`, the growth inhibition is 10.2% in test [1]; 4.75% in test [2]; 14.7% in test [3]; 5.25% in test [4]; 16.2% in test [5]; 14.6% in test [6].
With `Oc1ccc2ccccc2c1-c1c(OC(c2ccccc2)c2ccccc2)ccc2ccccc12`, the growth inhibition in test [1] was 5.9%; in test [2], -19.2%; in test [3] it was 0.2%; in test [4], -29.4%; in test [5], -4.65%; in test [6] it was -13.1%.
As to `O=C(OCC1OC(OC(=O)c2ccc([N+](=O)[O-])cc2)CC(OC(=O)c2ccc([N+](=O)[O-])cc2)C1OC(=O)c1ccc([N+](=O)[O-])cc1)c1ccc([N+](=O)[O-])cc1` (stereo not drawn), the growth inhibition in test [1] was 11.2%; in test [2], 15.2%; in test [3], 4.1%; in test [4], -7.35%; in test [5] it was -4.15%; in test [6] it was 36.5%.
Consider `Cc1cc(C(C)C)cc(C(C)C)c1`, for which the growth inhibition is -6.25% in test [1]; -13.9% in test [2]; -9.45% in test [3]; -4% in test [4]; -0.85% in test [5]; 7.95% in test [6].
On to `CC/C(C)=N/C(=O)NN`, for which the growth inhibition was -20.1% in test [1]; 8.75% in test [2]; -16.2% in test [3]; 19.3% in test [4]; 35.5% in test [5]; 20.3% in test [6].
Consider `CC(=O)NCC1OCC2OC(C)(C)OC12` (stereo not drawn), for which the growth inhibition in test [1] is 3.35%; in test [2], -5%; in test [3], -11.7%; in test [4] it was -73.8%; in test [5], -12.1%; in test [6] it was -8.8%.
For the compound `CCOC(=O)C1=C(c2ccccc2)N=c2ccccc2=S1C` (stereo not drawn), the growth inhibition is 7.25% in test [1]; -2.3% in test [2]; 18.1% in test [3]; -3.35% in test [4]; 5.1% in test [5]; 20.4% in test [6].
Consider `O=S(=O)(O)Cc1ccc(CS(=O)(=O)O)cc1`, for which the growth inhibition is 14.7% in test [1]; -2.1% in test [2]; -1.3% in test [3]; -56.4% in test [4]; -3.8% in test [5]; -17% in test [6].
Regarding `CC1=CC(=O)C2CC1C2(C)C` (stereo not drawn), the growth inhibition in test [1] is 6.55%; in test [2], -0.5%; in test [3] it was 0.5%; in test [4], 4.75%; in test [5], 4.6%; in test [6], -5.2%.
Take `Cc1cc(OCc2nnc3n2S(=O)(=O)c2ccccc2N3C)ccc1Cl`: the growth inhibition in test [1] was 49.4%; in test [2], 2%; in test [3], -21.8%; in test [4] it was -0.75%; in test [5] it was -30.4%; in test [6], -22.4%.
For `NC(=O)N/N=C/c1ccc2c(c1)OCO2`, the growth inhibition in test [1] was 20.1%; in test [2] it was -7.9%; in test [3], 0%; in test [4], 8.45%; in test [5], -0.15%; in test [6], 13.8%.
With `CCOC(=O)/C(C#N)=C/Nc1[nH]c(=O)c(C#N)c(-c2ccc(Cl)cc2)c1SC`, the growth inhibition in test [1] was 10.9%; in test [2] it was 5.8%; in test [3], -9.35%; in test [4] it was -9.2%; in test [5], 2.1%; in test [6] it was 16.8%.
Regarding `N/N=C(\NN)c1ccccc1`, the growth inhibition in test [1] was 11.7%; in test [2], 12.2%; in test [3] it was -4.2%; in test [4] it was -47.5%; in test [5], 0.75%; in test [6], 11.7%.
With `O=C(c1ccccc1)C1(c2ccccc2)CCCCC1`, the growth inhibition in test [1] was 19.6%; in test [2] it was 15.6%; in test [3], 20.1%; in test [4] it was -10.6%; in test [5], 0.45%; in test [6], 32.6%.
With `O=C(Nc1nc(=S)[nH][nH]1)C(=O)C(c1cnc2ccc([N+](=O)[O-])cc2n1)[N+](=O)[O-]` (stereo not drawn), the growth inhibition in test [1] is -4.5%; in test [2] it was -26%; in test [3] it was -14.3%; in test [4] it was 7.9%; in test [5] it was -0.6%; in test [6], 3.2%.
`O=C(Nc1ccc2ccccc2c1)C(F)(F)F`: the growth inhibition in test [1] is -14.7%; in test [2], -1%; in test [3], -4.25%; in test [4] it was -9.8%; in test [5], 5.4%; in test [6], -8.95%.
Take `COC(C)C(NC(=O)C1CCCN1C)C1OC(SCCOC(=O)c2ccccc2O)C(O)C(O)C1O` (stereo not drawn): the growth inhibition in test [1] is 8.3%; in test [2] it was 6.3%; in test [3], -13.6%; in test [4], 13.4%; in test [5], 3.45%; in test [6], 31.6%.
Take `CC1(C)OC(=O)C(C(N)=O)C1c1ccc(Cl)cc1` (stereo not drawn): the growth inhibition was 6.15% in test [1]; 0.8% in test [2]; -5.65% in test [3]; -3% in test [4]; -6.25% in test [5]; 13.8% in test [6].
